Rows were chosen to be rich in hits. Some 0.93% of all compounds tested hit in one or more screens of this group.
TRPML1 blocker = qHTS for Inhibitors of the Human Mucolipin Transient Receptor Potential 1 (TRPML1) | Mucolipin-1 (Homo sapiens), Q9GZU1 | TRPML1-inducible cells, Ca2+ dye fluorescence, FDSS; stronger effect = lower value; inhibition of EC80 agonist-evoked calcium signal | activity change, negative = inhibition, % (no concentration beside the values) | 0.02% of 390,000 active; in the data active means activity change below about -50%; inconclusive means between about -30% and that limit;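 further: stimulus is agonist 54-4 at its EC80 concentration; on the % scale 0 is the no-effect control and ±100 the full control effect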
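Tet-induced TRPML1-DL cells loaded with Ca8 no-wash calcium dye were read kinetically on FDSS. Compound addition was followed by EC80 agonist 54-4 (4 uM final); inhibition was read over 110 s.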
GLP1R cytotox = qHTS of GLP-1 Receptor Inverse Agonists: Cytotox Screen; 0.13% of 410,000 active; AID 624418, 2012; Potency, µM (titrated, usually from 38.3 µM), inactives show at the highest dose activity change, negative = inhibition, hits mostly inhibitors; HEK293 cAMP-luciferase reporter cells, luminescence, 24 h;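 further: loss of luciferase light is scored as toxicity; potency means the concentration at half of the fitted maximal effect; on the % scale 0 is the no-effect control and ±100 the full control effect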
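MLSMR compounds, 24 hr on cells at 37 deg C/5% CO2; luminescence after luciferase reagent (12 min RT). Inhibition counted as the undesired cytotoxic outcome.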
PTHR1 agonist = qHTS for PTHR1 Agonists: Primary Screen. Parathyroid hormone/parathyroid hormone-related peptide receptor (Homo sapiens), Q03431. 0.075% of 410,000 active. HEK293 GP2 PTHR1 cells, GloSensor cAMP luminescence, 1 h. AID 743266, 2014. Potency, µM (doses to about 115 µM), without a hit: top-dose activation, hits mostly activators; further: potency means the concentration at half of the fitted maximal effect; nearly all actives have a fitted effect of over 55% in size
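HEK-293-derived GP2 cells expressing PTHR1 and a GloSensor cAMP reporter, 3,000/well, plated overnight, given luciferin plus IBMX (each 0.5 mM as added) for 1 h at 37 °C, then compound for 1 h at 37 °C. Luminescence was read after 15 min at room temperature.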
TRPML1 ag = qHTS for Agonists of the Human Mucolipin Transient Receptor Potential 1 (TRPML1) | Mucolipin-1 (Homo sapiens), Q9GZU1 | TRPML1-expressing cells, Ca2+ dye fluorescence, FDSS | activation, % (concentration not given with the values) | 0.12% of 410,000 active; in the data active means activation above about 50%; inconclusive means mostly about 30% to 49%; further: 0% is about no effect
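Cells: TRPML1-DL, 1X Tet inducer, ~16 h at 37 degrees C/5% CO2. Dye: ABD Ca8 no-wash + quencher, 45-90 min RT. Read: 10 s baseline, compound add, 110 s agonist phase; 54-4 EC80 (4uM final), 110 s antagonist phase.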
TRHR agonist-1 = qHTS for Small Molecule Agonists and Allosteric Enhancers of Human TRH Receptor: Primary Screen for Agonists | 0.18% of 360,000 active | activation, % at 2 µM | TRHR cells, calcium flux fluo-8, FDSS agonist mode; in the data active means activation above about 30%; further: 0% is about no effect
Target sequence (P34981 whole entry, looked up): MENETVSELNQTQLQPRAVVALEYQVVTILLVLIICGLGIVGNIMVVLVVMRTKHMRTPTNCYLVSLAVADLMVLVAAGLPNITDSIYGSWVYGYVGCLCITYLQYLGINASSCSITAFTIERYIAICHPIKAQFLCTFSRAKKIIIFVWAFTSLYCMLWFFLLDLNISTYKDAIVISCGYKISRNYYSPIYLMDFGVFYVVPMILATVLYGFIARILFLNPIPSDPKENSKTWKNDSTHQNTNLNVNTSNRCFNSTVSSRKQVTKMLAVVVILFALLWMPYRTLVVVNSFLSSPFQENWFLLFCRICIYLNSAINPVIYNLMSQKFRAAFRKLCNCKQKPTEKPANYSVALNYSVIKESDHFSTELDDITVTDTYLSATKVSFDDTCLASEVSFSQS
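In this calcium-flux screen, cells bearing human TRHR are dye-loaded with fluo-8, baselined for 10 cycles, then exposed to library compounds; positive kinetic calcium responses during the agonist phase mark hits, with TRH as control.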
TRHR enhancer-1 = qHTS for Small Molecule Agonists and Allosteric Enhancers of Human TRH Receptor: Primary Screen for Enhancers. TRHR cells, fluo-8 calcium fluorescence, EC20 TRH enhancement. enhancement, % at 2 µM. AID 493056, 2011. 0.66% of 360,000 active. Thyrotropin-releasing hormone receptor (Homo sapiens), P34981; in the data active means enhancement above about 30%; further: 0% is about no effect
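Enhancer read-out: after compound pinning and an initial kinetic agonist-mode read, an EC20 of TRH (10 nM final) was injected and fluo-8 calcium signal (Ex 480/Em 530) followed at 1 s/cycle for 100 cycles in TRHR-expressing cells.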
TRHR enhancer-2 = qHTS for Small Molecule Agonists and Allosteric Enhancers of Human TRH Receptor: Confirmation Screen for Enhancers | activity change, negative = inhibition, % at 46.1 µM | TRH receptor cell assay, enhancer confirmation qHTS | 970 tested, under 10 active | shares compounds with TRHR enhancer-1;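 further: compound effect scored on response to added TRH at EC20 of 10 nM; 0% is about no effect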
TRHR agonist-2 = qHTS for Small Molecule Agonists and Allosteric Enhancers of Human TRH Receptor: Confirmation Screen for Agonists; TRHR-expressing cells, agonist activation read-out; shares compounds with TRHR enhancer-1; 8% of 970 active; Potency, µM (highest dose often 46.1 µM), for the others: at the highest dose activation, usual class: activators; further: potency means the concentration at half of the fitted maximal effect; 0% is about no effect; nearly all actives have a fitted effect of over 75% in size
Numbers without * were called inactive; i = inactive; u = inconclusive; x = no result shown; [ ] = dose if it differs, or a comment. Unless noted, the call rests on the fitted dose curve; in most records, active means well fitted curve in the direction sought with a large enough effect; inconclusive means small, poorly fitted or top-dose-only effect, or another doubt; inactive means no such curve, though single readings can be large; an effect the other way counts as inactive or inconclusive.

SMILES | TRPML1 blocker | GLP1R cytotox | PTHR1 agonist | TRPML1 ag | TRHR agonist-1 | TRHR enhancer-1 | TRHR enhancer-2 | TRHR agonist-2
CC(=O)c1c(C)[nH]c(C(=O)COC(=O)COc2ccccc2F)c1C | -7 | -6% | -25% | 1 | -1 | 52* | -1 | 0%
Cn1c(O)c(N=NC(=N)N)c2ccccc21 | x | 0% | i | x | 1 | 66* | -2 | -1%
NS(=O)(=O)c1ccc(NC(=O)COC(=O)c2cn(-c3ccccc3)nc2-c2ccc(F)cc2)cc1 | 15 | -25% | i | 1 | 1 | 45* | -8 | u
COc1ccc(NC(=O)c2ccc3ccccc3c2)cc1 | 3 | -2% | -33% | -1 | -1 | 54* | 6 | 0%
O=C(O)c1ccc(CSc2nnc(-c3ccccc3Cl)n2-c2ccccc2)cc1 | -6 | 8%[7.66 µM] | i | 0 | 1 | 51* | -10 | 0%
Cc1cc(NC(=O)C2C3C(=O)N(c4cccnc4)C(C(=O)NC(C)(C)C)C34C=CC2(C)O4)no1 (centres undefined) | 15 | 5% | i | 0 | 0 | 42* | 2 | 5%
CSc1ccc(/C=C2\C=Cc3ccc([N+](=O)[O-])cc32)cc1 | x | x | x | 0 | x | x | x | x
CCOC(=O)c1nnn(-c2nonc2N)c1CSc1nnc(N)s1 | 6 | -3% | i | 0 | 0 | 52* | -1 | 1%
O=C(N/N=C/c1coc2ccccc2c1=O)c1cccc([N+](=O)[O-])c1 | 3 | -9% | i | -1 | 0 | 61* | u | 3%
O=C(Nc1cccc(N2C(=O)C=CC2=O)c1)c1cccs1 | x | x | x | x | 0 | -1 | x | x
CCc1cccc(CC)c1NC(=O)NC1CCCCC1 | 0 | 7% | i | 1 | 0 | 8 | x | x
CCOC(=O)c1nn(-c2ccc(OC)cc2)c(=O)c2c(NC(=O)Cc3ccccc3)scc12 | x | x | x | x | 0 | 1 | x | x
Cc1cc(C(=O)NNC(=O)CCCOc2ccccc2)c(C)o1 | 4 | 2% | i | -1 | 0 | -1 | x | x
CCOC(=O)/C(C#N)=C(C)/C=C1\Sc2ccccc2N1CC | 2 | 2% | i | 52* | 33* | -5 | 7 | 21µM*
CCCC(=O)NC1C2CC3CC(C2)CC1C3 (centres undefined) | -9 | 8% | i | 1 | 1 | 51* | -1 | 0%
CC1CCCN(C(=O)Cn2nnc(-c3ccc(S(C)(=O)=O)cc3)n2)C1 (centres undefined) | -10 | -5% | -14% | 0 | 0 | 41* | -3 | -1%
